Source: PubChem
DRD3 antagonist – D3 dopamine receptor (human) antagonism; D3R cells, DiscoveRx beta-arrestin luminescence, antagonist mode; active compounds read low; max response, negative = inhibition, %; 2.5% of 360,000 active; in the data active means max response below about -50%; inconclusive means no clear call, values can overlap the other calls; further: on the % scale 0 is the no-effect control and ±100 the full control effect
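Cells plated overnight at 1500 cells/well, then exposed to library compounds with dopamine controls for 90 minutes at 37 degrees C. DiscoveRx reagent added for 30–60 minutes at room temperature; luminescence read, quantitative HTS format.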
D1 PAM – potentiators of human D1 dopamine receptor; P21728; HEK293 TREx D1 cells, calcium flux, dopamine EC20 potentiation; potentiation, % at 10 µM; 0.036% of 360,000 active; AID 504651; in the data active means potentiation above about 30%; further: 0% is about no effect
Target sequence (P21728 whole entry, looked up): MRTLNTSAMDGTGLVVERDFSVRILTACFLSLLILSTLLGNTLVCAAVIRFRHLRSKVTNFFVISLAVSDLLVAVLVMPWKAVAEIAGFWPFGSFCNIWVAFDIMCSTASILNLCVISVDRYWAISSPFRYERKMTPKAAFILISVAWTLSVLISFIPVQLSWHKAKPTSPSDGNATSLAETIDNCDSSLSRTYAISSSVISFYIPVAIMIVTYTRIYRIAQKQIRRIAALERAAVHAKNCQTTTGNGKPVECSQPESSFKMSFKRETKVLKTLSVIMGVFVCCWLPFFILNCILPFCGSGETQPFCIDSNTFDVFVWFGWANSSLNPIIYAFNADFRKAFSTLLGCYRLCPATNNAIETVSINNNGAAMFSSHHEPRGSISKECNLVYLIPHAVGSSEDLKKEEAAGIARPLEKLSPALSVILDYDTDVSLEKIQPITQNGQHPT
D3 ag – agonists of human D3 dopamine receptor; P35462; D3R DiscoveRx beta-arrestin cells, luminescence, 90 min; max activation, %; 0.58% of 410,000 active; AID 652048; in the data active means max activation above about 30%; further: 0% is about no effect
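Cells at 1500/well, incubated overnight, then treated with pinned compounds (dopamine as control) for 90 min at 37 degrees C. DiscoveRx reagent added for 30 - 60 minutes at room temperature; luminescence read.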
D1 ag – human D1 receptor agonism. P21728. HEK293 T-REx D1 cells, calcium flux, agonist mode. activation, % at 2 µM. 1% of 360,000 active; in the data active means activation above about 30%; further: 0% is about no effect
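Agonism was scored from calcium flux recorded over 180 s (1 read/s) after pintool compound addition, following a 10-cycle baseline. Cells were inducible force-coupled HEK293 TREx D1, plated overnight at 30 C and loaded with no-wash calcium dye.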
D1 antagonist – blocks dopamine activation of the human D1 receptor; 3.2% of 360,000 active; HEK293 TREx D1 cells, calcium flux, dopamine EC80; active compounds read low; activity change, negative = inhibition, % at 10 µM; in the data active means activity change below about -30%; further: on the % scale 0 is the no-effect control and ±100 the full control effect
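Tetracycline-induced HEK293 T-REx cells with force-coupled D1 receptor were loaded with a no-wash calcium dye. Compound was added after a 10 s baseline and read kinetically for 180 s; EC80 dopamine was then added and calcium flux followed another 180 s.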
The depositor's hits bear a star; ? = inconclusive; . = no result given. Only some compounds are listed: those with a hit (about 6% of all), similar ones and a draw of the others.

SMILES	DRD3 antagonist	D1 PAM	D3 ag	D1 ag	D1 antagonist
CC1(c2ccccc2)CC(C)(C)N(C(=O)c2cccc(Cl)c2)c2ccccc21 (centres undefined)	.	4	-9	1	5
CCOc1ccc(C(c2c(O)cc(C)n(CCOC)c2=O)N2CCC(C)CC2)cc1 (centres undefined)	.	-1	-17	-1	0
Cc1c(NS(C)(=O)=O)c(=O)n(-c2ccccc2)n1C	?	5	-1	1	-7
O=C(O)c1cccc(N2C(=O)/C(=C/c3ccc(SCc4ccc(Cl)cc4)o3)SC2=S)c1	-59*	2	-15	2	-10
CCc1ccccc1OCCCCN1CCCC1	?	-15	0	5	-26
COc1ccc(F)cc1-c1cc(C(=O)NCc2ccc(C(F)(F)F)cc2)[nH]n1	-73*	.	-21	.	.
CC(C)CCn1c(N2CCCC2)nc2c1c(=O)[nH]c(=O)n2C	10	-5	-1	4	-38*
COCCNC(=O)c1cc2c(s1)-c1ccc(Cl)cc1SC2	9	-9	-7	4	-92*
CN1C(=O)/C(=C\C=C2/CCCN2C)N(C)C1=S	-11	-5	4	2	3
Cc1cc(C)c(NC(=O)CSc2nc(=O)n(Cc3ccncc3)c3c2CCC3)c(C)c1	.	-2	3	0	.
O=C(Nc1ccc(Cc2ccncc2)cc1)C1CCC(N2C(=O)C3CCCCC3C2=O)CC1 (centres undefined)	36	-6	14	9	-39*
COc1ccc(Cl)cc1Cn1c(C)c(C(=O)NCc2cccc(C(F)(F)F)c2)sc1=O	-60*	.	-4	.	.
CC(NCCC1(Cc2ccccc2Cl)CCOC(C)(C)C1)c1cccs1 (centres undefined)	7	8	-8	47*	10
Cc1c(Cl)cccc1NC(=O)c1ccc2c(c1)nnn2C1CCCC1	.	-1	-19	2	-30
N#Cc1c(C(F)(F)F)cc(-c2ccc(F)cc2)nc1SCC(=O)Nc1ccccc1	.	-4	-6	18	-2
COc1ccc(NS(=O)(=O)c2cccc(C(=O)N(C)Cc3cccs3)c2)cc1	6	-8	-3	17	-25
CCCN1C(=O)C2(c3ccccc31)c1c(oc3ccc(C)cc3c1=O)C(=O)N2CCOC (centres undefined)	.	-2	-2	-1	-25
CCOC(=O)c1oc2ccc(S(=O)(=O)Nc3ccc4c(c3)n(C)c(=O)n4C)cc2c1C	9	-5	32*	-1	8
Cc1ccc(-c2nc(C(=O)NCc3ccccc3Cl)c3n2CCCCC3)cc1	.	0	-3	2	0
Cc1cccc(C(=O)N2CCc3cc(CNC(=O)c4cc5ccccc5[nH]4)ccc32)c1	.	-2	-7	5	-7
O=C(NCc1ccccc1Cl)c1ccc(-n2cnc3cccnc32)cc1	.	-1	-3	-2	-4
Cc1cccc(/N=C/c2c(O)[nH]c3ccccc23)n1	-29	-8	0	33*	-14
CCOC(=O)c1c(C)c(-c2ccccc2)n(CC(=O)Nc2cc(OC)cc(OC)c2)c1C	.	-6	-6	7	-22
COCCn1c(SCc2cnc(-c3ccccc3)s2)nnc1-c1ccncc1	6	6	-5	-2	5
Cc1ccc(C)c(NC(=O)CSc2nc3nccnc3c(=O)n2CCc2c[nH]c3ccccc23)c1	.	-2	4	2	0
SMILES	DRD3 antagonist	D1 PAM	D3 ag	D1 ag	D1 antagonist
Cc1ccccc1C(=O)OCc1cc(=O)n2nc(C3CCCCC3)sc2n1	.	-6	-3	3	-14
COc1ccc2c(Cl)c(-c3nnc(SCC(=O)c4ccccc4)n3C)sc2c1	20	-5	1	4	-43*
CCOc1ccc(Oc2cc(N)cc([N+](=O)[O-])c2)cc1	8	-5	13	2	-25
COc1cccc(C(=O)NC2CC3CCC(C2)N3Cc2ccccc2)c1 (centres undefined)	-108*	0	-3	7	-49*
O=C(Nc1ccc(Cl)cc1)N1CCC(c2nc(-c3cccs3)no2)CC1	-23	-12	-15	17	-46*
COc1ccccc1C(=O)COC(=O)COc1cccc2c1OC(C)(C)C2	-66*	0	-19	15	-8
CCN(CC(=O)NCc1ccc(Cl)cc1)C(=O)/C=C/c1ccccc1	5	2	6	0	-31*
CCc1c(C)sc2c1CCN(Cc1cccc(F)c1)C2c1ccccc1 (centres undefined)	.	-1	2	2	-7
COc1cc(/C=C2/N=C(C3CCCCC3)OC2=O)cc(OC)c1OC	-69*	-5	-4	3	2
Cc1cccc(NC(=O)NCCN2CCN(c3ccccc3)CC2)c1C	-71*	-15	8	2	-2
CCOc1ccc(C(=O)Nc2ccc(S(=O)(=O)N3CCN(C)CC3)cc2)cc1	9	-18	4	9	0
O=C(Nc1ccc(F)cc1F)c1ccc2c(O)c(S(=O)(=O)c3ccc(Cl)cc3)c(=O)[nH]c2c1	.	-1	-9	1	2
COc1ccc(COC(=O)c2c(C)nn(-c3ccccc3)c2Cl)cc1	17	-7	6	25	-37*
COc1cc(OC)c(NC(=O)N2CCSc3ccccc32)cc1Cl	.	-1	3	0	-21
CCC(=O)N1CCc2cc(S(=O)(=O)NCCC(=O)NCc3ccc(OC)cc3)ccc21	.	-1	-1	1	-44*
Cc1cc[n+](C2=C([O-])c3ccccc3C(=O)/C2=N\S(=O)(=O)c2cccs2)cc1C	5	4	-7	2	2
O=C(c1ccccc1)N1CCCCC(Sc2nnnn2-c2ccccc2)C1=O (centres undefined)	-60*	2	-10	1	-1
CCOC(=O)c1c(NS(=O)(=O)c2cccc(OC)c2)sc2c1CCC2	-4	0	-1	64*	-8
Cc1cc(/C=N/N2CCN(C)CC2)c(C)n1-c1ccccc1F	-71*	-11	-9	4	6
Cc1cccc(N=Nc2c(O)[nH]c3ccc(Br)cc23)c1	0	-4	-1	7	-3
COc1ccc(OC)c(-n2c(-c3cc(-c4ccc(F)cc4)n[nH]3)n[nH]c2=S)c1	-81*	-1	-3	1	-1
COc1cc(/C=C/C(=O)OCC(=O)NC(=O)NC(C)C)ccc1OCC#N	2	-4	19	0	11
CC1CCC/C=C/C(=O)c2c(O)cc(O)cc2CC(=O)O1 (centres undefined)	-89*	-12	-51	2	-9
CN(CC(=O)Nc1cccc(C#N)c1)Cc1ccc(Cl)cc1	-74*	-11	-18	1	-42*
